# Data published in PubChem BioAssay (NCI).
# Several values for one entry are separate records, joined by “and”; a condition that tells them apart may be missing. Equal entries are not always repeated. About 83,000 compounds went through this panel and 20% of them were active in at least one assay; those are over-represented in the sample as a whole.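 How to read the values: 0–100, growth inhibition (40 = 60% inhibited); 0, no net growth; -100 to 0, cell death (-40 = 40% of starting cells died; -100 = all dead).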 Activity calls are given as the source filed them. The calls were made as follows: active = growth percent below 10; inactive = the rest.
# Tested on: MDA-MB-468 breast
# Experiment: NCI-60 one-dose screen, 48 h (100 = growth as untreated, 0 = no growth, -100 = all killed)
# Details: 10 µM unless noted
row,SMILES,growth
1,COc1ccc(C)c2sc(N(Cc3cccnc3)C(=O)c3ccc(C#N)cc3)nc12,-13.4% (active)
2,c1ccc(-n2nnnc2-c2cccc3ccccc23)cc1,-22.5% (active)
3,COc1ccc(-c2nn(C(=O)c3cc(OC)c(OC)c(OC)c3)c3cc(N)ccc23)cc1,-1.08% (active)
4,N#Cc1ccc(OC(=O)Nc2cc(Cl)cc(Cl)c2)cc1,-16.4% [100 µM] (active)
5,O=C(Nc1ccc(CN2CCOCC2)cc1)c1[nH]ncc1Nc1ncnc2sccc12,-25.6% (active)
6,COc1ccc(OC)c(NCC(=O)n2nc(/C=C\c3ccc(O)c(OC)c3)cc2/C=C\c2ccc(O)c(OC)c2)c1,12.1% (inactive)
7,Cc1ccc(NS(=O)(=O)c2cc(C)ccc2C)cc1,0.244% (active)
8,O=c1cc(-c2ccccc2)[nH]c2ncc(-c3ccc(F)cc3)n12,83% (inactive)
9,Cn1cc(-c2csc(-c3cn(CCN)c4ccc(F)cc34)n2)c2cccnc21,20.2% (inactive)
10,Cc1ccc(/C=C/c2c(C(=O)/C=C/c3ccccc3)c(C)nc3ccccc23)cc1,38.1% (inactive)
11,COc1ccc(/C=C/c2nc(Nc3ccc(S(=O)(=O)Nc4cc(C)on4)cc3)c3ccccc3n2)cc1,29.9% (inactive)
12,O=C(/C=C\c1ccccc1Cl)c1ccccc1,87.5% (inactive)
13,O=C(NCc1ccc(Cn2c(=O)sn(-c3ccc(Cl)cc3)c2=O)cc1)OCc1ccc2c(Cl)cc(Cl)c(O)c2n1,45.4% (inactive)
14,COc1cc(CCc2cc(NC(=O)c3ccc(N4C[C@@H](C)N[C@@H](C)C4)cc3)n[nH]2)cc(OC)c1,71.3% (inactive)
15,NCCC(=O)c1ccc(Cl)cc1,113% (inactive)
16,CC(=O)[C@H]1CC[C@H]2[C@@H]3C[C@H](C)C4=CC(=O)CC[C@]4(C)[C@H]3C(=O)C[C@]12C,106% (inactive)
17,CC(C)(C)CC(C)(C)Nc1c(-c2ccncc2)nc2cnccn12,87.5% (inactive)
18,CSc1nc(Nc2cccc(NC(=O)CCl)c2)c(C#N)c(-c2cccc([N+](=O)[O-])c2)n1,-10.8% (active)
19,O=C(NCC(c1ccsc1)N1CCCCCC1)c1ccc(C(F)(F)F)cc1 (stereo not given),95.3% (inactive)
20,O=C(O)CSCSCC(=O)O,91.2% (inactive)

row,SMILES,growth
1,CC1(C)CC(=O)c2c(nn(-c3ccc(Br)cc3)c2-c2cn(-c3ccccc3)nc2-c2cccnc2)C1,107% (inactive)
2,CCCCCCCC/C=C/CCCCCCCC1=NC(C)(C)CN1C(C)(C)CO,-91.5% (active)
3,COC1=CC(c2ccc[nH]2)=N/C1=C\c1[nH]c(C)c(C(=O)CCCCC(=O)Oc2ccc3c(c2)CCC2C3CC[C@]3(C)[C@@H](O)CC[C@@H]23)c1C (stereo not given in full),52.2% (inactive)
4,CN(C)c1ccc(/C=N/Nc2nc(N/N=C/c3ccc(N(C)C)cc3)nc(N3CCCCC3)n2)cc1,36.3% (inactive)
5,N#Cc1ccc(NC2c3ccccc3CC2O)cc1 (stereo not given),107% (inactive)
6,O=S(=O)(Oc1ccc(-c2cn3ccsc3n2)cc1)c1cccc(C(F)(F)F)c1,92.9% (inactive)
7,C=C(C)[C@@H]1CC[C@]2(C(=O)NC3CCCCC3)CC[C@]3(C)[C@H](CC[C@@H]4[C@@]5(C)CCCNC(C)(C)[C@@H]5CC[C@]43C)[C@@H]12,-85.4% (active)
8,CCN(CC)CCCN1C(=O)c2c(c(C)c3c(oc4cc(OC)ccc43)c2C)C1=O,116% (inactive)
9,Nc1ccc(Nc2nccc(-c3ccc4ccccc4c3)n2)cc1,-10.6% (active)
10,Oc1cc2ccccc2c(-c2c(O)c(O)cc3ccccc23)c1O,26.6% (inactive)
11,C=C1CCC2C(C)(CO)C(O)CCC2(C)C1C/C=C1/C(=O)OCC1Oc1ccccc1C (stereo not given),60% (inactive)
12,Nc1ncc(-c2ccc3ncnc(N4CCc5cc(F)c(Cl)cc54)c3c2)cn1,15.8% (inactive) and -64% (active)
13,CC1(C)CC(=O)CC2(C1)N=C(N)Nc1nc3ccccc3n12 (stereo not given),107% (inactive)
14,COc1cc(OC)cc(-c2cc(-c3c[nH]c4ccccc34)nc(-c3c[nH]c4ccccc34)c2C#N)c1,92.2% (inactive)
15,C#CC[C@@H]1C[C@]2(C)[C@H]3CC[C@@H]4[C@H]5C(C(=C)C)CC[C@]5(C(=O)NCCCN5CCN(CCCN)CC5)CC[C@@]4(C)[C@]3(C)CC[C@H]2C(C)(C)[C@H]1OC(C)=O (stereo not given in full),-76.5% (active)
16,CC(C)(C)OC(=O)c1ccc(NCc2cc(O)ccc2O)cc1,-17.6% (active)
17,O=C(Nc1ccc(Oc2ccc(F)cc2)c(Cl)c1)c1cccnn1,39.3% (inactive)
18,C#CCOc1cccc(Nc2ncnc3cc(NC(=O)C=C)ccc23)c1,-24.9% (active)
19,c1coc(CSc2ncnc3nc[nH]c23)c1,96% (inactive)
20,O=C(N=c1n(-c2ccccc2)nc2n1CCN2C1=NCCN1C(=O)c1ccc(Cl)cc1)c1ccc(Cl)cc1,73.6% (inactive)
